Reference: PMC4552634, “A New Set of Chemical Starting Points with Plasmodium falciparum Transmission-Blocking Potential for Antimalarial Drug Discovery” (PLoS ONE, 2015)
Hit rate of the full screen: of about 13,000 compounds, about 3,200 (25%) showed an effect of 50% or more. Some of the results follow.

System: P. falciparum stage V gametocytes
Parameters: BacTiter-Glo ATP luminescence viability of purified stage V gametocytes in 384-well plates, per cent inhibition versus DMSO
Conditions: 48 h, 5 µM; inhibitor

Row | SMILES | % Inhibition [%]
1 | Cc1cc(NC(=O)Nc2ccc(C(C)(C)C)cc2)c2ccccc2n1 [TCMDC-139981] | 63.23
2 | CC(C)(C)c1ccc(CN2CCC(NC(=O)c3ccc(-c4cccc(Cl)c4)s3)CC2)cc1 [TCMDC-134352] | -48.88
3 | Cc1cc(N2CCCC2)nc(Nc2ccc(NC(=O)CC(C)C)cc2)n1 [TCMDC-124715] | 12.42
4 | CCCCCN1CCCC(NS(=O)(=O)c2cccc(C(=O)Nc3cccc(C(F)(F)F)c3)c2)C1 (centres unmarked) [TCMDC-132768] | 75.62
5 | O=C(/C=C/c1ccc(Cl)c(Cl)c1)NCCCCCN1CCC(NC(=O)Nc2ccccc2Cl)CC1 [TCMDC-135710] | -61.78
6 | CC1CCc2sc(-c3nnc(SC(C)C(=O)N4CCCC4)o3)cc2C1 (centres unmarked) [TCMDC-124867] | 8.673
7 | CN(CCC1CCN(C(=O)/C=C/c2ccc(Cl)c(Cl)c2)CC1)C1CCC(c2c[nH]c3ccccc23)CC1 (stereo not drawn) [TCMDC-140107] | 60.82
8 | O=C(C=Cc1ccc(Cl)c(Cl)c1)NCCCCCN1CCC(CCNC(=O)c2cccc3ccccc23)CC1 [TCMDC-139565] | 43.11
9 | CN1CCCN(Cc2ccc(-c3cccc(NC(=O)c4cccc(Cl)c4)c3)cc2)CC1 [TCMDC-132641] | 27.52
10 | Cc1cccc2nc(-c3ccc(-c4cccc(CN5CCN(c6ccncc6)CC5)c4)s3)[nH]c12.O=C(O)C(F)(F)F [TCMDC-132917] | 20.85
11 | CN(C)CCOc1ccc(NC(=O)NC(C)(C)c2nc(-c3ccc(Cl)c(O)c3)c(-c3ccncc3)[nH]2)cc1 [TCMDC-140744] | -34.41
12 | CC(=O)Nc1ccc(C(=O)Nc2cccc(-c3ccc(-c4nc5ccccc5[nH]4)cc3)c2)cn1 [TCMDC-136827] | 76.21
13 | Cc1cccc2c(/C=C/C(=O)NC3CCC(CCN4CCc5ccc(C#N)cc5CC4)CC3)c[nH]c12 (centres unmarked) [TCMDC-139665] | 43.65
14 | CCC(C)NC(=O)Nc1ccc(-c2cccc(-c3nc4c(C)cccc4[nH]3)c2)cc1 (stereo not drawn) [TCMDC-133238] | -3.731
15 | Cc1[nH]c(C)c(-c2ccc(CCc3ccc(C(F)(F)F)cc3)nc2)c(=O)c1Cl [TCMDC-136051] | 71.49
16 | N#CC(c1ccc(F)cc1)c1ccc2c(C(F)(F)F)cc(C(F)(F)F)nc2n1 (stereo not drawn) [TCMDC-123761] | -46.13
17 | O=C(/C=C/C=C/c1ccccc1)NCCCCCN1CCC(c2c[nH]c3ccccc23)CC1 [TCMDC-139216] | 106.6
18 | COc1ccc(-c2cccc(CNCc3ccc(F)cc3)c2)cc1S(=O)(=O)NCCN1CCCC1 [TCMDC-132408] | 73.1
19 | CC(=O)Oc1cc(C)ccc1C1CCN(CCCCNC(=O)c2ccc(NC(=O)c3ccc(Cl)cc3)cc2)CC1 [TCMDC-138630] | -17.17
20 | O=C(Nc1ccc(-c2nc3ccccc3[nH]2)cc1)c1ccc(S(=O)(=O)N2CCCCCC2)cc1 [TCMDC-125712] | -20.46
21 | CN1CCN(c2ccc(-c3cc(-c4ccncc4)c(-c4ccc(Cl)c(O)c4)o3)cc2)CC1 [TCMDC-141308] | 9.946
22 | NC(N)=Nc1ccc(OCCCCCOc2ccc(N=C(N)N)cc2)cc1 [TCMDC-137482] | 39.96
23 | Nc1nc(N)c2c(ccc3nccc32)[nH]1 [TCMDC-124301] | -21.41

Row | SMILES | % Inhibition [%]
24 | CCCN1CCC=C(c2cccc(Nc3nccc(Nc4cc(OC)ccc4C)n3)c2)C1 [TCMDC-138668] | 37.96
25 | COc1ccc2nc(SC(C)C(=O)c3c[nH]c4ccccc34)[nH]c2c1 (centres unmarked) [TCMDC-125034] | 61.61
26 | c1ccc(COc2ccc(Nc3ncnc4cnc(-c5ccc(CNc6cccnc6)o5)cc34)cc2)cc1 [TCMDC-137776] | 19.44
27 | Brc1ccc(Nc2nc(NCc3ccccc3)c3ccccc3n2)cc1 [TCMDC-124574] | 42.06
28 | C=C(C)C1CC=C(CN2CCC(N3CCc4cc(NC(=O)c5cc(C)on5)ccc43)C2)CC1 (stereo not drawn) [TCMDC-135089] | 10.83
29 | COc1ccc(C(C(=O)NC2CCN(C[C@H](O)c3ccnc4ccc(OC)cc34)CC2)N2CCN(c3ccc(F)cc3)CC2)cc1 (stereo partly drawn) [TCMDC-140993] | -29
30 | COc1ccc(Cn2ncc3c4c(N)nc(N)nc4ccc32)cc1OC [TCMDC-131934] | 49.54
31 | Cc1cccc(C)c1CNc1cccc(-c2nc(C)c(C)[nH]2)c1 [TCMDC-133434] | -88.3
32 | O=C(Nc1ccc(Cn2ncc(N3CCCNCC3)c(Cl)c2=O)cc1)Nc1cccc(SC(F)(F)F)c1 [TCMDC-133321] | -32.98
33 | O=C(NCCCCN1CCC(c2ccc3c(c2OCCCO)CCCC3)CC1)c1ccc(-c2ccc(C(F)(F)F)cc2)c(CO)c1 [TCMDC-138741] | 72.16
34 | NC1=NC(c2ccccc2)N(c2ccc(Cl)c(Cl)c2)C(N)=N1 (centres unmarked) [TCMDC-136305] | 1.025
35 | Cc1cc(NC(=O)NCCN2CCC(NC(=O)c3ccc(Cl)cc3)CC2)c2ccccc2n1 [TCMDC-136171] | -56.82
36 | CN1CCc2ccc(NC(=O)Nc3ccc(-c4ccccc4)cc3)cc2C1 [TCMDC-133725] | -3.896
37 | CCCCCc1cnc2nc(N)nc(N)c2c1 [TCMDC-137922] | -4.326
38 | CCC(C)NS(=O)(=O)c1ccc2nc(Nc3ccc(C)cc3)n(C3CCCCC3)c2c1 (centres unmarked) [TCMDC-136232] | -89.75
39 | CCOc1cc(Cl)c(C(C)NC(=O)c2ccccc2)cc1OCC (stereo not drawn) [TCMDC-123744] | 73.45
40 | O=C1c2ccccc2CCC1CCN1CC=C(c2c[nH]c3ccccc23)CC1 (centres unmarked) [TCMDC-140685] | -66.61
41 | COCCN1CCC(CNCC(C)(C)c2nc(-c3ccc(Cl)c(O)c3)c(-c3ccncc3)[nH]2)CC1 [TCMDC-140898] | -79.12
42 | O=C(/C=C/c1ccc(Cl)c(Cl)c1)NCCCCCN1CCC(CCNC(=O)Cc2ccc(Cl)cc2)CC1 [TCMDC-140001] | 60.19
43 | COc1cc(OC)cc(-c2nnc(Sc3ccc(C#N)c([N+](=O)[O-])c3)n2C)c1 [TCMDC-135576] | 42.48
44 | Clc1ccc(CCNCCCCCCNCCc2ccc3c(c2)OCO3)cc1 [TCMDC-132042] | 88.67
45 | O=C(OCC1CCN(Cc2ccccc2)C1)c1ccc(Cl)cc1 (centres unmarked) [TCMDC-138995] | -9.252
46 | CC(C)C[C@@H](/C=N/N1CCNC1=O)NC(=O)[C@H](CC(C)C)NC(=O)c1ccc(OCCN2CCOCC2)cc1 [TCMDC-136227] | 6.84

Row | SMILES | % Inhibition [%]
47 | O=C(CN1CCC(NCc2cnc(-c3ccc(Cl)cc3)[nH]2)CC1)N1CCc2ccccc21 [TCMDC-138589] | 28.41
48 | CN(C)CCNC(=O)NC1CN(c2ncnc3cc(-c4ccccc4)sc23)C1 [TCMDC-134388] | -2.865
49 | O=C(/C=C/c1ccc(Cl)c(Cl)c1)NC1CCN(CCCNC(=O)c2cccc(Cl)c2)CC1 [TCMDC-133356] | 10.9
50 | CC(C)(C)OC(=O)Nc1cccc(-c2csc(N=C(N)N)n2)c1 [TCMDC-139458] | -7.948
51 | Cc1ccc(F)c(C(=O)Nc2cccc(-c3nn4ccccc4c3-c3ccnc(Nc4cccc(F)c4)n3)c2)c1F [TCMDC-135846] | -36.31
52 | Cc1nc2nc(N)nc(N)c2c(C)c1Cc1c(Cl)cccc1Cl [TCMDC-137638] | 65.23
53 | Oc1ccc(CCNc2nc(NCCCOc3ccccc3-c3cccnc3)nc(N3CCNCC3)n2)cc1 [TCMDC-134137] | 19.58
54 | CC(C)CNCc1ccc(-c2ccc(CN(C(=O)NCCc3ccccc3)C3CCN(Cc4ccccc4)CC3)cc2)cc1 [TCMDC-140623] | 92.24
55 | COC(=O)CCCCOc1c(OC)cc(Cc2cnc(N)nc2N)cc1OC [TCMDC-137353] | 24.77
56 | CON(C)C(=O)[C@@H](CCCCNC(=O)OCc1ccccc1)NC(=O)OC(C)(C)C [TCMDC-132004] | -2.99
57 | Nc1cc(-c2cc3c(OCc4ccccc4)cccc3[nH]2)ccn1 [TCMDC-134290] | -55.8
58 | CN(C)CCCNCCS(=O)(=O)c1cccc(Nc2ccc(-c3cccc(N(C)C)c3)cn2)c1 [TCMDC-134369] | 11.18
59 | CN(CCc1ccccn1)Cc1ccc(-c2ccc(-c3nc4ccccc4[nH]3)s2)cc1 [TCMDC-136766] | 58.81
60 | NS(=O)(=O)c1ccc(CNc2ccc3ncc(-c4ccc(OC(F)(F)F)cc4)n3n2)cc1 [TCMDC-136685] | 61.81
61 | O=C(Nc1ccc(S(=O)(=O)N2CCCCC2)cc1)c1cc(-c2cc(Cl)ccc2O)n[nH]1 [TCMDC-124905] | -12.68
62 | Cc1cccc(CNc2nc(C)cc(N[C@@H](CC(C)C)C(=O)NCc3cccc(F)c3)n2)c1 [TCMDC-134890] | -6.286
63 | O=C(O)C(F)(F)F.c1cc(-c2ccc(CNCCCN3CCOCC3)cc2)cc(-c2nc3ccccc3[nH]2)c1 [TCMDC-132548] | 54.17
64 | Cc1cc(NN=Cc2ccccc2F)c2ccccc2n1 [TCMDC-123982] | -9.703
65 | Cc1[nH]nc2ccc(-c3cc(OC[C@@H](N)Cc4ccccc4)cnc3-c3cc4ccccc4s3)cc12 [TCMDC-136352] | 16.97
66 | CN(C(=O)Cc1ccc(Cl)c(Cl)c1)C1CCN(CCCCCNC(=O)/C=C/c2ccc(Cl)c(Cl)c2)CC1 [TCMDC-139986] | -22.66
67 | O=C(Nc1ccc(-c2ccc(-c3nc4ccccc4[nH]3)s2)cc1)Nc1ccc(Cl)c(Cl)c1 [TCMDC-133283] | 1.039
68 | COc1cccc(-c2nc(Nc3ccncc3)c3ncn(C)c3n2)c1 [TCMDC-141275] | 49.52
